The supplement of paper PMC8728848
This is one part of a sample in which the strongest signals are shown more often than they occur.

Experiments:
Assay in all cases: glycan array binding signal (z-score within array); higher = stronger binding
Conditions in all cases: glycan notation: IUPAC condensed, linker removed; mutation: R349A
Fuc(a1-2)Gal(b1-4)GlcNAc = molecular target: Fuc(a1-2)Gal(b1-4)GlcNAc
How it was run: (§1)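 The Consortium for Functional Glycomics database supplied 3228 glycan arrays, of which those lacking an available protein sequence were dropped. The binding signal, a within-array Z-score, was averaged across arrays of the same protein sequence and across linkers. Negative scores can be read as non-binding.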

[1] = molecular target: Fuc(a1-2)Gal(b1-4)GlcNAc(b1-3)Gal(b1-4)GlcNAc
How it was run: as §1

[2] = molecular target: Fuc(a1-2)[GalNAc(b1-3)]Gal
How it was run: as §1

[3] = molecular target: Fuc(a1-3)[Gal(b1-4)]GlcNAc(b1-3)Gal(b1-3)[Fuc(a1-4)]GlcNAc
How it was run: as §1

Gal(b1-3)GalNAc = molecular target: Gal(b1-3)GalNAc
How it was run: as §1

[4] = molecular target: Gal(b1-3)GalNAc(b1-4)[Neu5Ac(a2-3)]Gal(b1-4)Glc
How it was run: as §1

[5] = molecular target: Gal(b1-3)[Fuc(a1-4)]GlcNAc(b1-3)Gal(b1-4)GlcNAc
How it was run: as §1

[6] = molecular target: Gal(b1-4)GlcNAc(b1-3)[GlcNAc(b1-6)]Gal(b1-4)GlcNAc
How it was run: as §1

Gal3S(b1-4)Glc = molecular target: Gal3S(b1-4)Glc
How it was run: as §1

Gal3S6S(b1-4)GlcNAc = molecular target: Gal3S6S(b1-4)GlcNAc
How it was run: as §1

Gal3S6S(b1-4)GlcNAc6S = molecular target: Gal3S6S(b1-4)GlcNAc6S
How it was run: as §1

Gal6S(b1-4)Glc6S = molecular target: Gal6S(b1-4)Glc6S
How it was run: as §1

[7] = molecular target: GlcNAc(b1-2)Man(a1-3)[GlcNAc(b1-2)Man(a1-6)]Man(b1-4)GlcNAc(b1-4)GlcNAc
How it was run: as §1

GlcNAc(b1-3)Gal = molecular target: GlcNAc(b1-3)Gal
How it was run: as §1

[8] = molecular target: GlcNAc(b1-4)GlcNAc(b1-4)GlcNAc
How it was run: as §1

[9] = molecular target: GlcNAc(b1-4)GlcNAc(b1-4)GlcNAc(b1-4)GlcNAc(b1-4)GlcNAc
How it was run: as §1

[10] = molecular target: GlcNAc(b1-4)[GlcNAc(b1-6)]GalNAc
How it was run: as §1

[11] = molecular target: Man(a1-2)Man(a1-2)Man(a1-6)[Man(a1-3)]Man
How it was run: as §1

Man(a1-2)Man(a1-3)Man = molecular target: Man(a1-2)Man(a1-3)Man
How it was run: as §1

[12] = molecular target: Man(a1-2)Man(a1-3)[Man(a1-2)Man(a1-6)]Man(a1-6)[Man(a1-2)Man(a1-2)Man(a1-3)]Man
How it was run: as §1

[13] = molecular target: Man(a1-3)[Man(a1-6)]Man(a1-6)[Man(a1-2)Man(a1-3)]Man(b1-4)GlcNAc(b1-4)GlcNAc
How it was run: as §1

[14] = molecular target: Neu5Ac(a2-3)Gal(b1-4)GlcNAc(b1-2)Man(a1-3)[GlcNAc(b1-2)Man(b1-4)GlcNAc(b1-2)Man(a1-6)]Man(b1-4)GlcNAc(b1-4)GlcNAc
How it was run: as §1

[15] = molecular target: Neu5Ac(a2-3)Gal(b1-4)[Fuc(a1-3)]GlcNAc(b1-3)Gal(b1-4)[Fuc(a1-3)]GlcNAc(b1-3)Gal(b1-4)[Fuc(a1-3)]GlcNAc
How it was run: as §1

Neu5Ac(a2-6)GalNAc = molecular target: Neu5Ac(a2-6)GalNAc
How it was run: as §1

[16] = molecular target: Neu5Ac(a2-8)Neu5Ac(a2-8)Neu5Ac(a2-3)[GalNAc(b1-4)]Gal(b1-4)Glc
How it was run: as §1

B1: Surfactant Protein D (Human); Neck + Carbohydrate Recognition Domain (NCRD) (Homo sapiens) (protein)
chain: MLLFLLSALVLLTQPLGYLEAEMKTYSHRTMPSACTLVMCSSVESGLPGRDRDGREGPRGEKGDPGLPGAAGQAGMPGQAGPVGPKGDNGSVGEPGPKGDTGPSGPPGPPGVPGPAGREGALGKQGNIGPQGKPGPKGEAGPKGEVGAPGMQGSAGARGLAGPKGERGVPGERGVPGNTGAAGSAGAMGPQGSPGARGPPGLKGDKGIPGDKGAKGESGLPDVASLRQQVEALQGQVQHLQAAFSQYKKVELFPNGQSVGEKIFKTAQFVKPFTEAQLLCTQAGGQLASPRSAAENAALQQLVVAKNEAAFLSMTDSKTEGKFTYPTGESLVYSNWAPGEPNDDGGSEDCVEIFTNGKWNDRACGEKALVVCEF
glycan array binding signal (z-score) (Fuc(a1-2)Gal(b1-4)GlcNAc): -0.584
glycan array binding signal (z-score) [1]: -0.301
glycan array binding signal (z-score) [2]: -0.782
glycan array binding signal (z-score) [3]: -0.667
glycan array binding signal (z-score) (Gal(b1-3)GalNAc): -0.459
glycan array binding signal (z-score) [4]: 0.216
glycan array binding signal (z-score) [5]: 0.257
glycan array binding signal (z-score) [6]: -0.419
glycan array binding signal (z-score) (Gal3S(b1-4)Glc): 0.892
glycan array binding signal (z-score) (Gal3S6S(b1-4)GlcNAc): 2.25
glycan array binding signal (z-score) (Gal3S6S(b1-4)GlcNAc6S): 3.32
glycan array binding signal (z-score) (Gal6S(b1-4)Glc6S): 3.96
glycan array binding signal (z-score) [7]: -0.653
glycan array binding signal (z-score) (GlcNAc(b1-3)Gal): -0.71
glycan array binding signal (z-score) [8]: 3.19
glycan array binding signal (z-score) [9]: 0.258
glycan array binding signal (z-score) [10]: -0.577
glycan array binding signal (z-score) [11]: -0.532
glycan array binding signal (z-score) (Man(a1-2)Man(a1-3)Man): 0.578
glycan array binding signal (z-score) [12]: 4.48
glycan array binding signal (z-score) [13]: 7.39
glycan array binding signal (z-score) [14]: 0.008
glycan array binding signal (z-score) [15]: -0.593
glycan array binding signal (z-score) (Neu5Ac(a2-6)GalNAc): 0.373
glycan array binding signal (z-score) [16]: -0.579
